Of roughly 7,900 targets only a part is listed; those with a hit were picked by preference. About 0.6% of all pairs of compound and target were hits.

Chain of UniProt P09211 (P09211 whole entry, looked up): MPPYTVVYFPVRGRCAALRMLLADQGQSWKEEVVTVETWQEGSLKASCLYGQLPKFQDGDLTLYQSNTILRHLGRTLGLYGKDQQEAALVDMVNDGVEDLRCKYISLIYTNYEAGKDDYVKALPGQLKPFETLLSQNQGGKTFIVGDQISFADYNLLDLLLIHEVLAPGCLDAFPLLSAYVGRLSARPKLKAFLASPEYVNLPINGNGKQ
Chain of UniProt P15586 (P15586 whole entry, looked up): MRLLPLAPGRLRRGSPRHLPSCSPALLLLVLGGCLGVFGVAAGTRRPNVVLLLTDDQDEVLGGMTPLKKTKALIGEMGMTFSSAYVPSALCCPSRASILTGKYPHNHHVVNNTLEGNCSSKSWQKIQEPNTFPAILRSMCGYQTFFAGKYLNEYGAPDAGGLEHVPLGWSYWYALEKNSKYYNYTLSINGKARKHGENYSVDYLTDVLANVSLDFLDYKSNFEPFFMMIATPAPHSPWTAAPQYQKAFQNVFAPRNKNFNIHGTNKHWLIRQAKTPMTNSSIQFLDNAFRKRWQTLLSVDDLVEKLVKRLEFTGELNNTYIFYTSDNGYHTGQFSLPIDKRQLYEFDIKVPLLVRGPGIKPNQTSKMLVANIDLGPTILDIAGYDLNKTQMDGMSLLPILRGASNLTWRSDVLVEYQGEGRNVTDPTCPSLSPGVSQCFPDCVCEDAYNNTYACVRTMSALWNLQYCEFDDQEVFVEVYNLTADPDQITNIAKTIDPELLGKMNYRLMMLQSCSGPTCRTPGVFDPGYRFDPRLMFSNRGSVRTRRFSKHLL
Chain of UniProt P04035 (P04035 whole entry, looked up): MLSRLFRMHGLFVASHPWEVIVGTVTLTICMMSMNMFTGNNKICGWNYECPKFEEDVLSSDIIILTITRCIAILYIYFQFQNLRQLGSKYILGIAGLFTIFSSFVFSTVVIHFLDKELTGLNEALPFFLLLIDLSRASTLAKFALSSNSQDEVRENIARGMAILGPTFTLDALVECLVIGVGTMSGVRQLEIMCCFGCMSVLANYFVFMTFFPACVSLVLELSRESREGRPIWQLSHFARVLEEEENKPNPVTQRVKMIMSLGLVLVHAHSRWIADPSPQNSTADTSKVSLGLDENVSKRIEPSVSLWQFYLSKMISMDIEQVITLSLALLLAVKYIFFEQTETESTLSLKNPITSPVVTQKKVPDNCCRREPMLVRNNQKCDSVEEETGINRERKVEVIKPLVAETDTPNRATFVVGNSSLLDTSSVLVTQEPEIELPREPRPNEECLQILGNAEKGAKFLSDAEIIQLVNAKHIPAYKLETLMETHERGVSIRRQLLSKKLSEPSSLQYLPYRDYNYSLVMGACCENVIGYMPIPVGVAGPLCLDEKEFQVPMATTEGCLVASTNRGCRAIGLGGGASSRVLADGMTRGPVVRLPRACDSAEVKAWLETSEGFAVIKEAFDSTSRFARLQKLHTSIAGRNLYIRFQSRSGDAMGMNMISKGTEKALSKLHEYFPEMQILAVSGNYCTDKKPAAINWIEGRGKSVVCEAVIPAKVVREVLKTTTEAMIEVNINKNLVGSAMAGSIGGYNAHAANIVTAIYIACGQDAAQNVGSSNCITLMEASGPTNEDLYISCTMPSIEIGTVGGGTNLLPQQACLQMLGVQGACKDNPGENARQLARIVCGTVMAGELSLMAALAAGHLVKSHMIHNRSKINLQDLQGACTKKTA
Chain of UniProt Q9BUP3 (Q9BUP3 whole entry, looked up): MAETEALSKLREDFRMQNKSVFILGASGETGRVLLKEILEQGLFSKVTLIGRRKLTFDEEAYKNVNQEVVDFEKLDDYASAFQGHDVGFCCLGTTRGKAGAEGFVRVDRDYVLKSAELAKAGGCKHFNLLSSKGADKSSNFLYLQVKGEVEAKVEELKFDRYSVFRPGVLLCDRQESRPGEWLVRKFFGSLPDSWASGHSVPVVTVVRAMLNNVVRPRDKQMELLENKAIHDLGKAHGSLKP
Chain of UniProt Q9NRD1 (Q9NRD1 whole entry, looked up): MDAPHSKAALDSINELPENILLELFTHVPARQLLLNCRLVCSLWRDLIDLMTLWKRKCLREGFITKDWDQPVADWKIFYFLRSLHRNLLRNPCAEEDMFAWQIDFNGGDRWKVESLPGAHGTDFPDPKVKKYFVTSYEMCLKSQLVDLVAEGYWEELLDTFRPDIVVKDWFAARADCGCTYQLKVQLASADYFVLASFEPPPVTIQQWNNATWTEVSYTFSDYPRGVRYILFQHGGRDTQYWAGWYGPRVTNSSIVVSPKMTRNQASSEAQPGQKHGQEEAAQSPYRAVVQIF
Chain of UniProt P49841 (P49841 whole entry, looked up): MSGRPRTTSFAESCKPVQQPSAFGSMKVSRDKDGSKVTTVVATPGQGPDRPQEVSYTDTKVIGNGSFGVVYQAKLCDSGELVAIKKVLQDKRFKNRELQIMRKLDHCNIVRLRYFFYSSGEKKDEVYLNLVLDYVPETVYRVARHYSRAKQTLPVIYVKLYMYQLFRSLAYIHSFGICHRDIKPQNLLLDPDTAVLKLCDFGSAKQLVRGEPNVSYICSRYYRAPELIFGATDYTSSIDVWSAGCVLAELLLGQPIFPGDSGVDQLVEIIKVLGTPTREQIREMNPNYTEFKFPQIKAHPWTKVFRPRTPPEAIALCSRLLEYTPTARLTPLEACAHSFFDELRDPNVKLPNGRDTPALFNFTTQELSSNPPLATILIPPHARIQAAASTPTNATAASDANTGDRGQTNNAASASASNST
Chain of UniProt Q14527 (Q14527 whole entry, looked up): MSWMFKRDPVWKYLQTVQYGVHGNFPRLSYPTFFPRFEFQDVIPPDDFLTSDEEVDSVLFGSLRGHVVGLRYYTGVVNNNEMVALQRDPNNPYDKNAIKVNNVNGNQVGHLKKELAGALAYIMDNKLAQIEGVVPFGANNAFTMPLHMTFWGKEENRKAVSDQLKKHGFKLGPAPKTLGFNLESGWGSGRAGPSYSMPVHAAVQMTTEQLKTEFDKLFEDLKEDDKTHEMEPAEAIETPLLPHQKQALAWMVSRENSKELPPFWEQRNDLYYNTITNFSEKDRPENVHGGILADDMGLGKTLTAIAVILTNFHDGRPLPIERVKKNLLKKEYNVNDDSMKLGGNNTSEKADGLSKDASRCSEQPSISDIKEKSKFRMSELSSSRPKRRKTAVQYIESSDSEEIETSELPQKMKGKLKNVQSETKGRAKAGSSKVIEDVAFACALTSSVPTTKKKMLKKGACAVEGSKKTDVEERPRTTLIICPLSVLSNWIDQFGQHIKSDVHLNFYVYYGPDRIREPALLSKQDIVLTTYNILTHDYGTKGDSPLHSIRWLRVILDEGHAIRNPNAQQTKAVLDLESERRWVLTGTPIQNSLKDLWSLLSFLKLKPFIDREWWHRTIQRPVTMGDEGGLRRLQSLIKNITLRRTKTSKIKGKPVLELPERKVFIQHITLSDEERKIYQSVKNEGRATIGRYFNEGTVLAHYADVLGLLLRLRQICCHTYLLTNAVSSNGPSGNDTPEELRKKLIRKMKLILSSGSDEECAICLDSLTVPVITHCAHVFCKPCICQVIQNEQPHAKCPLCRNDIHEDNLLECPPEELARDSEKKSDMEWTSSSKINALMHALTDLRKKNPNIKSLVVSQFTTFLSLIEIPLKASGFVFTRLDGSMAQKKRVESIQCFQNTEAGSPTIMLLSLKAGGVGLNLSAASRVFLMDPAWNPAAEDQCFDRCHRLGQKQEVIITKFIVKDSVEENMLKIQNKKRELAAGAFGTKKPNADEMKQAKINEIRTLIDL
Chain of UniProt O43427 (O43427 whole entry, looked up): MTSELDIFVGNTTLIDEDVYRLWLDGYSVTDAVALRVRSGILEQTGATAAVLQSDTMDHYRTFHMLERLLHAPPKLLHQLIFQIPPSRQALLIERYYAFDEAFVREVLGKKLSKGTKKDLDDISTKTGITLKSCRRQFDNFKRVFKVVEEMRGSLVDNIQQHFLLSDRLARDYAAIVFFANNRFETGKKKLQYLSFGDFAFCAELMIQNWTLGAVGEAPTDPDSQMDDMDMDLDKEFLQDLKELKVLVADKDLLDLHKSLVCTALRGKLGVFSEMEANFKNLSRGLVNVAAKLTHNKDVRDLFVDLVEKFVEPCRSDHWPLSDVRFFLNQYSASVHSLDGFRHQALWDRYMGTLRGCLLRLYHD
Chain of UniProt Q9Y5Q8 (Q9Y5Q8 whole entry, looked up): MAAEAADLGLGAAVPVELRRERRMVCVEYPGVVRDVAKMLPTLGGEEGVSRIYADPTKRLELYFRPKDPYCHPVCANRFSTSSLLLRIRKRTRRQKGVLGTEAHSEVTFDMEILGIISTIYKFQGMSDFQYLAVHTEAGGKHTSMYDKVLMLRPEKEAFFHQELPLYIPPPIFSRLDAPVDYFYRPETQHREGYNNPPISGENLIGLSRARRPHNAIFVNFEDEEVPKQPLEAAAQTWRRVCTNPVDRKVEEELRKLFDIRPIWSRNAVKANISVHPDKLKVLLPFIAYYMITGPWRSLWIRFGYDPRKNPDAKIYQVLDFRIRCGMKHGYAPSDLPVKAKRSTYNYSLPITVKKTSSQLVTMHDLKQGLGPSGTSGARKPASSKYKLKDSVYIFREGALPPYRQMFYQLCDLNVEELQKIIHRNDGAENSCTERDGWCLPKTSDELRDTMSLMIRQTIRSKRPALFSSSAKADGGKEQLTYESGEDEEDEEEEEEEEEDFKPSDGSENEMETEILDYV
Chain of UniProt P78417 (P78417 whole entry, looked up): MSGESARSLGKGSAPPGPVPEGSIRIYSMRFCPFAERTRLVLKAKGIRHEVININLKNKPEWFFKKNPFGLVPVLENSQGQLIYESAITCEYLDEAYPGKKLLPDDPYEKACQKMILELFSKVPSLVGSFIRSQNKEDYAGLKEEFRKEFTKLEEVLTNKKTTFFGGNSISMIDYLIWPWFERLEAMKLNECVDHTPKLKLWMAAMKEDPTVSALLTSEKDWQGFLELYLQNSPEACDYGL
Chain of UniProt Q9H4G4 (Q9H4G4 whole entry, looked up): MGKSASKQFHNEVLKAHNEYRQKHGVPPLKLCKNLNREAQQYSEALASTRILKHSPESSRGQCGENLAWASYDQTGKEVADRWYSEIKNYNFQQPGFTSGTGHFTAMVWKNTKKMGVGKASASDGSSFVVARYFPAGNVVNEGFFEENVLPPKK

Compound in the first assay: CNCc1ccc(-c2[nH]c3cc(F)cc4c3c2CCNC4=O)cc1 [rucaparib]
Nature of the assay: log2 fold change, soluble protein after heating vs DMSO (PISA); higher = thermal stabilisation; K562 cells, 10 uM, 30 min; active = over 0.2 and 3.5 SD of the protein, either way, in both replicates (recomputed). In short, it runs like this:
(§1)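 K562 cells (2×10^6 cells/mL) were treated with 10 μM compound for 30 min, and aliquots were heated for 3 min over 48°C-58°C. Pooled aliquots were extracted in PBS with 0.5% NP-40 at 4°C, and the supernatant after 21,000xg for 90 min was measured by TMTpro 16plex LC-MS/MS with channel sums equalised. Reported thermal stability, relative to control samples and from duplicates, is a log2 fold change.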
On to FIBP (UniProt O43427), for which the log2 fold change was 0.395 (active).

In the case of HIP1 (UniProt O00291), the log2 fold change is 0.065 (inactive).

In the case of IFT74 (UniProt Q96LB3), the log2 fold change is 0.06 (inactive).

HECTD1 (UniProt Q9ULT8): the log2 fold change was 0.056 (inactive).

For FMC1 (UniProt Q96HJ9), the log2 fold change is -0.023 (inactive).

In the case of GUK1 isoform 2 (UniProt Q16774), the log2 fold change was 0.175 (inactive).

Turning to FUBP3 (UniProt Q96I24), the log2 fold change is 0.167 (inactive).

In the case of FKBP7 (UniProt Q9Y680), the log2 fold change was 0.01 (inactive).

Take GCLM (UniProt P48507): the log2 fold change is 0.033 (inactive).

Take FBXO6 (UniProt Q9NRD1): the log2 fold change was -0.064 (inactive).

For the target HTATIP2 isoform 3 (UniProt Q9BUP3), the log2 fold change is 0.023 (inactive).

For FDFT1 (UniProt P37268), the log2 fold change is 0.004 (inactive).

In the case of HP1BP3 (UniProt Q5SSJ5), the log2 fold change was -0.041 (inactive).

Take GCSH (UniProt P23434): the log2 fold change is -0.012 (inactive).

Take IFRD1 (UniProt O00458): the log2 fold change was -0.46 (active).

GATD1 (UniProt Q8NB37): the log2 fold change was -0.004 (inactive).

HOOK3 (UniProt Q86VS8): the log2 fold change was -0.063 (inactive).

In the case of H3-3A (UniProt P84243), the log2 fold change was 0.031 (inactive).

On to GSTP1 (UniProt P09211), for which the log2 fold change was -0.046 (inactive).

Take HNRNPUL1 (UniProt Q9BUJ2): the log2 fold change was 0.075 (inactive).

For HSPA8 (UniProt E9PK54), the log2 fold change was -0.287 (inactive).

For HMGCR isoform 3 (UniProt P04035), the log2 fold change is -0.208 (inactive).

For the target GSK3B isoform 2 (UniProt P49841), the log2 fold change was 0.059 (inactive).

Consider HLTF (UniProt Q14527), for which the log2 fold change is -0.033 (inactive).

For GTF3C5 isoform 3 (UniProt Q9Y5Q8), the log2 fold change was -0.173 (inactive).

Turning to HNRNPK isoform 2 (UniProt P61978), the log2 fold change is -0.053 (inactive).

For the target IFNGR1 (UniProt P15260), the log2 fold change was 0.056 (inactive).

For ICAM1 (UniProt P05362), the log2 fold change was 0.049 (inactive).

In the case of GTF2A2 (UniProt P52657), the log2 fold change is -0.061 (inactive).

For GLUD2 (UniProt P49448), the log2 fold change was 0.003 (inactive).

Regarding GLIPR2 (UniProt Q9H4G4), the log2 fold change is 0.015 (inactive).

Take HBQ1 (UniProt P09105): the log2 fold change was -0.027 (inactive).

For GSTO1 (UniProt P78417), the log2 fold change was -0.09 (inactive).

Turning to GNS (UniProt P15586), the log2 fold change is 0 (inactive).

Compound in the next assay: CNc1nc(-c2ccc3c(N)n[nH]c3c2)cc(N2C[C@@H](C(=O)NC3CCCCC3)CC[C@H]2C)n1
Described as above. In short, it runs like this:
as §1
FIBP (UniProt O43427): the log2 fold change was -0.085 (inactive).

As to HIP1 (UniProt O00291), the log2 fold change is -0.024 (inactive).

With IFT74 (UniProt Q96LB3), the log2 fold change was 0.003 (inactive).

Regarding HECTD1 (UniProt Q9ULT8), the log2 fold change is -0.001 (inactive).

Regarding FMC1 (UniProt Q96HJ9), the log2 fold change was -0.071 (inactive).

As for GUK1 isoform 2 (UniProt Q16774), the log2 fold change was 0.026 (inactive).

In the case of FUBP3 (UniProt Q96I24), the log2 fold change is -0.049 (inactive).

With FKBP7 (UniProt Q9Y680), the log2 fold change was 0.031 (inactive).

As to GCLM (UniProt P48507), the log2 fold change was -0.045 (inactive).

Regarding FBXO6 (UniProt Q9NRD1), the log2 fold change is 0.011 (inactive).

As to HTATIP2 isoform 3 (UniProt Q9BUP3), the log2 fold change is 0.022 (inactive).

For FDFT1 (UniProt P37268), the log2 fold change is -0.072 (inactive).

In the case of HP1BP3 (UniProt Q5SSJ5), the log2 fold change was -0.001 (inactive).

For GCSH (UniProt P23434), the log2 fold change is -0.004 (inactive).

Take IFRD1 (UniProt O00458): the log2 fold change was -0.042 (inactive).

For the target GATD1 (UniProt Q8NB37), the log2 fold change is -0.022 (inactive).

Turning to HOOK3 (UniProt Q86VS8), the log2 fold change is -0.008 (inactive).

Regarding H3-3A (UniProt P84243), the log2 fold change was 0.189 (inactive).

For GSTP1 (UniProt P09211), the log2 fold change was 0.02 (inactive).

Consider HNRNPUL1 (UniProt Q9BUJ2), for which the log2 fold change is 0.034 (inactive).

HSPA8 (UniProt E9PK54): the log2 fold change was -0.033 (inactive).

With HMGCR isoform 3 (UniProt P04035), the log2 fold change was -0.024 (inactive).

Turning to GSK3B isoform 2 (UniProt P49841), the log2 fold change was -0.019 (inactive).

With HLTF (UniProt Q14527), the log2 fold change was -0.074 (inactive).

As to GTF3C5 isoform 3 (UniProt Q9Y5Q8), the log2 fold change is 0.056 (inactive).

As to HNRNPK isoform 2 (UniProt P61978), the log2 fold change was 0.015 (inactive).

Consider IFNGR1 (UniProt P15260), for which the log2 fold change is -0.009 (inactive).

ICAM1 (UniProt P05362): the log2 fold change is 0.099 (inactive).

Regarding GTF2A2 (UniProt P52657), the log2 fold change was -0.025 (inactive).

For the target GLUD2 (UniProt P49448), the log2 fold change is 0.178 (inactive).

With GLIPR2 (UniProt Q9H4G4), the log2 fold change is 0.035 (inactive).

For the target HBQ1 (UniProt P09105), the log2 fold change was 0.008 (inactive).

Turning to GSTO1 (UniProt P78417), the log2 fold change is -0.004 (inactive).

In the case of GNS (UniProt P15586), the log2 fold change is -0.034 (inactive).

Compound in a further assay: COC(=O)N[C@@H](C)CNc1nccc(-c2cn(C(C)C)nc2-c2cc(Cl)cc(NS(C)(=O)=O)c2F)n1 [encorafenib]
Described as above. In short, it runs like this: as §1
For FIBP (UniProt O43427), the log2 fold change was 0.039 (inactive).

Regarding HIP1 (UniProt O00291), the log2 fold change was -0.048 (inactive).

With IFT74 (UniProt Q96LB3), the log2 fold change is -0.055 (inactive).

In the case of HECTD1 (UniProt Q9ULT8), the log2 fold change is -0.154 (inactive).

For FMC1 (UniProt Q96HJ9), the log2 fold change is -0.105 (inactive).

Regarding GUK1 isoform 2 (UniProt Q16774), the log2 fold change was -0.079 (inactive).

In the case of FUBP3 (UniProt Q96I24), the log2 fold change was -0.003 (inactive).

As to FKBP7 (UniProt Q9Y680), the log2 fold change was 0.044 (inactive).

As to GCLM (UniProt P48507), the log2 fold change is 0.048 (inactive).

On to FBXO6 (UniProt Q9NRD1), for which the log2 fold change was 0.033 (inactive).

Take HTATIP2 isoform 3 (UniProt Q9BUP3): the log2 fold change is 0.01 (inactive).

As to FDFT1 (UniProt P37268), the log2 fold change is -0.032 (inactive).

For the target HP1BP3 (UniProt Q5SSJ5), the log2 fold change is 0.075 (inactive).

For the target GCSH (UniProt P23434), the log2 fold change was -0.028 (inactive).

With IFRD1 (UniProt O00458), the log2 fold change is 0.038 (inactive).

As for GATD1 (UniProt Q8NB37), the log2 fold change is 0 (inactive).

Consider HOOK3 (UniProt Q86VS8), for which the log2 fold change is 0.022 (inactive).

As for H3-3A (UniProt P84243), the log2 fold change was 0.034 (inactive).

For GSTP1 (UniProt P09211), the log2 fold change is -0.007 (inactive).

As to HNRNPUL1 (UniProt Q9BUJ2), the log2 fold change is 0.063 (inactive).

Turning to HSPA8 (UniProt E9PK54), the log2 fold change is 0.051 (inactive).

Take HMGCR isoform 3 (UniProt P04035): the log2 fold change was 0.094 (inactive).

In the case of GSK3B isoform 2 (UniProt P49841), the log2 fold change was -0.003 (inactive).

For HLTF (UniProt Q14527), the log2 fold change is -0.195 (inactive).

On to GTF3C5 isoform 3 (UniProt Q9Y5Q8), for which the log2 fold change is 0.085 (inactive).

With HNRNPK isoform 2 (UniProt P61978), the log2 fold change was 0.028 (inactive).

Consider IFNGR1 (UniProt P15260), for which the log2 fold change was -0.026 (inactive).

As for ICAM1 (UniProt P05362), the log2 fold change was -0.004 (inactive).

For the target GTF2A2 (UniProt P52657), the log2 fold change was -0.022 (inactive).

Turning to GLUD2 (UniProt P49448), the log2 fold change is -0.117 (inactive).

On to GLIPR2 (UniProt Q9H4G4), for which the log2 fold change was -0.062 (inactive).

Regarding HBQ1 (UniProt P09105), the log2 fold change was -0.007 (inactive).

GSTO1 (UniProt P78417): the log2 fold change was 0.001 (inactive).

For the target GNS (UniProt P15586), the log2 fold change is 0.009 (inactive).

The record behind these values is the supplement of paper PMC10849652.
